HSP90 refold inh – blocks HSP90-mediated luciferase refolding in reticulocyte lysate. inhibition, % at 5.6 µM. Rabbit reticulocyte lysate, luciferase refolding luminescence, 3 h. 290,000 tested, 0.91% active. AID 1789;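 active means inhibition above the screen-wide mean plus 3 SD, computed separately per campaign, cut at about 16% in these data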;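 further: 0% = DMSO wells and 100% = 60 µM geldanamycin wells; inhibitors lower the luminescence because luciferase stays unfolded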
KKLEB tox – counter-screen for CF NF-kB inhibitors: cytotoxicity | AID 602141 | 360,000 tested, 0.36% active | KKLEB CF airway cells viability, ATPlite luminescence, overnight; active compounds read low; cells stimulated with P. aeruginosa culture filtrate | activity change (cytotoxicity), % at 5 µM;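 active means corrected activity change at or below -50% at 5 µM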
Mdm2 MdmX PPI – disrupts the human Mdm2-MdmX interaction | O15151+Q00987 | SaOS-2 split-luciferase Mdm2/MdmX complementation, luminescence | inhibition, % at 8 µM | 330,000 tested, 3% active | AID 485346;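 active means inhibition of at least 50% at 8 µM in the primary screen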
LGR2 antag – blocks bursicon-induced cAMP signaling via Drosophila LGR2. HEK293 LGR2, CRE-luciferase, bursicon-stimulated, 4 h. inhibition, % at 9.99 µM. 380,000 tested, 0.35% active;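 active means drop in luminescence signal, shown as inhibition above about 50% in the replicate tests, limit read from the data, passing the limit was not always enough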;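 further: agonist challenge used bursicon conditioned medium at about half maximal strength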
CF NFkB block – blocks PAF-induced NF-kB reporter in cystic fibrosis cells. KKLEB NF-kB-GFP reporter, GFP fluorescence overnight. inhibition, % at 5 µM. 360,000 tested, 0.86% active;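 active means at least 50% inhibition at 5 µM, scaled per plate between neutral and stimulator controls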;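 further: PAF is a Pseudomonas aeruginosa culture filtrate used as stimulus; plate controls were PAF-stimulated DMSO wells for no effect and unstimulated DMSO wells for full effect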
Peg3 prom inh – Peg3 promoter activity inhibition. HeLa PEG-Prom luciferase reporter, luminescence, overnight. inhibition, % at 20 µM. 360,000 tested, 1.7% active. AID 588405;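 active means inhibition of at least 50% at 20 µM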
Mdm2 MdmX conf – confirmation of human Mdm2/MdmX interaction inhibitors; AID 489028; shares compounds with Mdm2 MdmX PPI; inhibition, % at 8 µM; 10,000 tested, 55% active; Mdm2-MdmX binding, luminescent assay; in the data active means inhibition above about 40%
FLuc counter – full-length luciferase inhibition in Mdm2/MdmX counter-screen. shares compounds with Mdm2 MdmX PPI. SaOS-2 full-length luciferase counterscreen, luminescence. inhibition, % at 8 µM. 6,200 tested, 77% active. AID 504607;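 active means mean inhibition at 8 µM reaching about 37%, which flags the compound as non-specific, limit read from the data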;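 further: p53-null SaOS-2 cells with luciferase driven by a doxycycline-inducible promoter; compound on cells about two nights before reading with doxycycline added after day one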
Starred values were filed as active, the others as inactive; x = no result given. An excerpt weighted towards active compounds, which were near 3.6% of everything screened.

SMILES	HSP90 refold inh	KKLEB tox	Mdm2 MdmX PPI	LGR2 antag	CF NFkB block	Peg3 prom inh	Mdm2 MdmX conf	others
CCN1CCN(c2ccc(NC(=O)CCc3c(C)nc4c(-c5ccccc5)c(C)nn4c3C)cc2)CC1	7	-27	89*	25	-6	70*	44*	FLuc counter=66*
COC(=O)c1sccc1NC(=O)/C=C/c1ccc(Cl)cc1Cl	-1	-20	56*	-23	10	-191	-52
O=C(C[C@@H]1CC[C@H](NC(=O)Nc2ccc(C(F)(F)F)cc2)[C@@H](CO)O1)NCc1cc(F)cc(F)c1	x	x	x	10	x	x	x
O=C1[C@@H]2Cc3c([nH]c4ccccc34)C(c3cccc(Br)c3)N2C(=O)CN1C1CCN(Cc2ccccc2)CC1 (stereo partly drawn)	1	-12	88*	-1	17	96*	39	FLuc counter=73*
C[C@@H]1CCCCO[C@H](CN(C)C(=O)C2CCCCC2)[C@@H](C)CN([C@@H](C)CO)C(=O)c2cc(NS(C)(=O)=O)ccc2O1	x	x	x	1	x	x	x
Cc1ccc(-c2cc(C(F)F)n3ncc(C(=O)Nc4c(C)nn(Cc5c(Cl)cccc5Cl)c4C)c3n2)cc1	0	-65*	80*	x	77*	-21	-9
C[C@@H]1CCCCO[C@H](CN(C)CC2CC2)[C@H](C)CN([C@@H](C)CO)C(=O)c2cc(NC(=O)c3ccccc3)ccc2O1	x	x	x	8	x	x	x
C[C@H]1CN([C@@H](C)CO)C(=O)Cc2cc(NS(=O)(=O)c3ccc(Cl)cc3)ccc2O[C@@H]1CN(C)C(=O)Nc1ccc2c(c1)OCO2	x	x	x	7	x	x	x
COCCNC(=O)C[C@@H]1CC[C@H](NC(=O)NC2CCCC2)[C@@H](CO)O1	x	x	x	-3	x	x	x
O=C(C[C@H]1CC[C@H]2[C@@H](COC[C@@H](O)CN2C(=O)Nc2ccccc2)O1)NCCc1ccncc1	x	x	x	-19	x	x	x
COc1ccc2c3c([nH]c2c1)[C@H](CO)N(C(=O)c1ccc(F)cc1)CC31CN(S(=O)(=O)c2cccs2)C1	x	x	x	-7	x	x	x
Cc1ccc(OCC(=O)NNC(=S)NC(=O)c2cccs2)c(C)c1	-4	-24	51*	-11	17	18	9
O=C(/C=C\c1cn(-c2ccccc2)nc1-c1ccccc1)Nc1nccs1	-6	-38	84*	-16	42	14	81*	FLuc counter=29
O=C1N=C2SCCN2/C1=C\c1ccc(Cl)cc1	3	5	52*	-4	3	6	5
O=C1c2ccccc2-c2n[nH]c3cccc1c23	x	4	53*	-12	-57	-22	32
Cc1sc2nc(C3CCCCC3)nc(SCC(=O)N3CC(=O)Nc4ccccc43)c2c1C	0	-14	56*	19	16	24	18
CCCN(C)C[C@@H]1Oc2ncc(C#CCC(C)C)cc2C(=O)N([C@H](C)CO)C[C@H]1C	x	x	x	-10	x	x	x
COc1ccc2c3c(n(C)c2c1)[C@@H](CO)N(Cc1ccccn1)CC31CN(C(=O)NC(C)C)C1	x	x	x	-9	x	x	x
CC(NC(=O)/C(C#N)=C/c1ccc([N+](=O)[O-])o1)c1ccccc1 (stereo not drawn)	15	18	100*	-11	-52	103*	33
Cc1noc(C)c1NC(=O)N(C)C[C@@H]1OCCCC[C@@H](C)Oc2ccc(NS(=O)(=O)c3c(C)noc3C)cc2C(=O)N([C@H](C)CO)C[C@H]1C	x	x	x	-12	x	x	x
C[C@@H]1CN([C@H](C)CO)C(=O)CCCn2nncc2CO[C@@H]1CN(C)C(=O)Nc1ccc(C(F)(F)F)cc1	x	x	x	3	x	x	x
c1ccc(CN2CCC(Nc3nc(-c4ccccc4)nc4ccccc34)CC2)cc1	-7	-7	83*	x	-5	75*	39	FLuc counter=85*
CCOc1ccc(-c2cc(C(=O)N3CCCC3)c3ccccc3n2)cc1	-1	-24	-19	x	-12	-202	x
O=S(=O)(NCC[C@@H]1CC[C@@H](NS(=O)(=O)c2ccccc2Cl)[C@@H](CO)O1)c1ccc(F)cc1	x	x	x	34	x	x	x
COc1ccc(CNC(=O)/C=C/c2ccccc2[N+](=O)[O-])cc1	-3	-15	8	0	-12	-33	x
SMILES	HSP90 refold inh	KKLEB tox	Mdm2 MdmX PPI	LGR2 antag	CF NFkB block	Peg3 prom inh	Mdm2 MdmX conf	others
O=C(CCCN1C(=O)/C(=C/c2ccccc2Cl)SC1=S)NCCCN1CCOCC1	1	-16	39	10	32	22	x
O=C(CC1C[C@H](C(=O)N2CCCCC2)[C@@]2(CCc3ccccc3)c3[nH]c4ccccc4c3CCN2C1=O)NCCC1=CCCCC1 (stereo partly drawn)	x	-16	79*	7	37	40	23
C[C@H](CO)N1C[C@H](C)[C@@H](CN(C)Cc2ccc(C(=O)Nc3ccccc3N)cc2)Oc2ccc(NC(=O)Cn3cnnn3)cc2C1=O	x	x	x	13	x	x	x
COc1ccc(C2=Nn3c([n+](C)c4ccccc43)SC2)cc1	3	-24	60*	-24	15	7	38
O=C(Nc1nnc(-c2ccc(F)cc2)s1)Nc1ccccc1F	3	16	2	-3	-28	-32	x
CCOC(=O)COc1cccc2c(=O)n(CC(=O)NCc3ccc(F)cc3)ccc12	0	-2	59*	-11	15	-10	61*	FLuc counter=83*
C[C@@H]1CN([C@@H](C)CO)C(=O)c2cccc(NS(=O)(=O)c3cn(C)cn3)c2O[C@@H]1CN(C)Cc1ccc(-c2ccccc2)cc1	x	x	x	-9	x	x	x
O=C(CCCN1C(=O)/C(=C/c2ccccc2)SC1=S)N1CCOCC1	-2	-1	30	12	-6	8	x
O=C(N[C@@H]1CC[C@@H](CCn2cc(-c3ccccc3)nn2)O[C@@H]1CO)c1ccccc1F	x	x	x	-4	x	x	x
N#Cc1ccc(C(=O)Nc2cccc3ncccc23)c(F)c1	1	-8	19	5	8	8	x
C[C@@H]1CN([C@H](C)CO)S(=O)(=O)c2ccc(-c3cccnc3)cc2O[C@@H]1CN(C)C(=O)C1CCCCC1	x	x	x	15	x	x	x
CC(C)=NOc1cc(NC(=O)CCl)cc([N+](=O)[O-])c1	2	-57*	95*	12	79*	110*	70*	FLuc counter=56*
CCOc1ccccc1NC(=O)c1cnc(NS(=O)(=O)c2ccccc2)nc1	-2	8	22	-3	3	14	x
O=C(NCCCO)c1c(O)c2cccc3c2n(c1=O)CCC3	3	-1	81*	17	6	-1	56*	FLuc counter=25
COc1ccc(-c2cc(N)n(S(=O)(=O)c3c(F)c(F)c(F)c(F)c3F)n2)cc1OC	-2	-13	81*	-15	32	110*	100*	FLuc counter=-1
Cc1ccc(S(=O)(=O)Nc2ccc3c(c2)C(=O)N([C@@H](C)CO)C[C@@H](C)[C@@H](CN(C)C)O3)cc1	x	x	x	-19	x	x	x

Assay outcomes from PubChem.
